Screening data: PubChem BioAssay, National Center for Advancing Translational Sciences (NCATS)
D2 ag-1 – human D2 receptor agonism in beta-arrestin assay; P14416; DiscoveRx PathHunter D2 beta-arrestin, luminescence, 90 min; 100% = 57 uM dopamine signal; activation, % (test concentration not listed); 360,000 tested, 0.084% active; AID 624465; in the data active = activation above about 40%
Target sequence (P14416 whole entry, looked up): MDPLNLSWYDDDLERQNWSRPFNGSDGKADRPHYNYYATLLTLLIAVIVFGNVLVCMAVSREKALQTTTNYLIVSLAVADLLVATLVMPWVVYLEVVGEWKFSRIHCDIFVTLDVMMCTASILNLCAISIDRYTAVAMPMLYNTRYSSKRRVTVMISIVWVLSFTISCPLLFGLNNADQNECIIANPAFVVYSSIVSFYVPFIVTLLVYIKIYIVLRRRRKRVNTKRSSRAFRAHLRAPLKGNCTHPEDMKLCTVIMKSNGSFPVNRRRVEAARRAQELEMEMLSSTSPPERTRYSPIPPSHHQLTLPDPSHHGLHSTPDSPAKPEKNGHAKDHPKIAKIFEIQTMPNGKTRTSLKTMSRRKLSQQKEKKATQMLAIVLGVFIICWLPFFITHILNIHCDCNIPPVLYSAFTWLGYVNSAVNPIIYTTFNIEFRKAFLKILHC
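DiscoveRx PathHunter D2 beta-arrestin cells (2,100/well) attached overnight, then compound-stimulated 90 min at 37 C in HBSS/10 mM HEPES/0.1% Tween-20 buffer; beta-galactosidase complementation read by luminescence after 1 h at ambient temperature. Dopamine 57 uM final (EC100) as control.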
D2 PAM-1 – positively modulates the human D2 dopamine receptor allosterically; HEK293 T-REx D2, calcium flux, EC20 dopamine potentiation; 340,000 tested, 0.34% active; potentiation, % at 10 µM; P14416;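 active = potentiation over 3 SD above the plate norm, cut at about 30% in these data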
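Tetracycline-induced Hek293 Trex D2 cells, force-coupled to calcium, loaded with no-wash calcium dye. Compound added with 180 s kinetic read for agonism, then EC20 dopamine and a further 180 s read for potentiation.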
D2 antag – D2 dopamine receptor (human) antagonism. inhibition, % at 10 µM. 340,000 tested, 2% active. HEK293 TREx D2 cells, calcium flux, dopamine EC80; in the data active = inhibition above about 30%; inactive = below that, where a call was filed
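Calcium mobilization kinetics were recorded at 1 s intervals in tetracycline-induced HEK293 T-REx D2 cells, first for 180 s after compound addition and then 180 s after EC80 dopamine.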
D2 PAM-2 – positive allosteric modulators of human D2 dopamine receptor. P14416. DiscoveRx D2 beta-arrestin cells, luminescence, 90 min; 100% = 57 uM dopamine signal. potentiation, % (concentration not given with the values). 360,000 tested, 0.23% active; in the data active = potentiation above about 50%
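PathHunter beta-arrestin assay in DiscoveRx D2 cells. Compounds were added with an EC20 of dopamine (50 nM final) for 90 min at 37 deg C. Luminescence was read 1 h after detection reagent, with 57 uM dopamine as the EC100 control.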
D2 ag-2 – agonists of human D2 dopamine receptor; P14416; HEK293 T-REx D2 cells, calcium flux agonist mode; AID 485358; activation, % at 2 µM; 340,000 tested, 0.53% active;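 active = activation over 3 SD above normal in the single-dose calcium agonist read, cut at about 30% in these data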
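Agonism scored from kinetic calcium signal (1 read/sec, 180 s) following compound pin transfer, after a 10 s baseline. Cells: HEK293 Trex line expressing inducible D2 receptor coupled to calcium, dye-loaded after overnight culture at 30 C.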
Numbers stand for hits; n = inactive; x = no result shown; ! = not active in a repeat. In the library only some 2.4% were active in any assay of this set; here they are far more common.

SMILES	D2 ag-1	D2 PAM-1	D2 antag	D2 PAM-2	D2 ag-2
O=C(c1ccco1)N1CCN(C(=O)c2cc3cc([N+](=O)[O-])ccc3oc2=O)CC1	n	n	n	n	n
Oc1ccc(C(=S)N2CCN(Cc3ccccc3)CC2)cc1	n	n	n	n	n
CN1C(C(=O)Nc2ccc(OC(F)(F)F)cc2)=CC(c2ccc3c(c2)OCO3)=NS1(=O)=O	n	75!	n	n	n
CCN(c1cccc(C)c1)S(=O)(=O)c1ccc2[nH]cc(C(=O)NCCCOC)c(=O)c2c1	x	x	x	x	n
Cc1cccc(OCC(=O)Nc2c(C(=O)N3CCN(c4ccccc4)CC3)oc3ccccc23)c1	x	n	x	x	x
COc1ccccc1N1CCN(Cc2ccc(C(=O)O)cc2)CC1	n	n	n	n	n
Cc1noc(-c2ccc(Cl)cc2)c1C(=O)O/N=C(\N)c1ccc(C(C)(C)C)cc1	47	x	x	151	x
COCCNC(=O)c1cc2c(=O)n(C)c3ccccc3c2n1C	n	n	n	n	n
CCOc1ccc(Oc2c(C)oc3cc(O)ccc3c2=O)cc1	n	n	n	n	n
COc1ccc(CNC(=O)CCc2c(C)c3cc4c(C)c(C)oc4cc3oc2=O)cc1OC	x	n	x	x	x
CN(C)S(=O)(=O)c1cccc(NC(=O)CCSc2ccc(Cl)cc2)c1	n	n	33	n	n
Cc1ccccc1OCc1nc2ccc(S(=O)(=O)N3CCOCC3)cc2[nH]1	n	n	n	n	n
COc1ccc(CCNC(=O)CCn2c(=O)c3ccccc3n(Cc3ccccc3F)c2=O)cc1OC	x	n	x	x	n
CCN(C(=O)CSc1nc(-c2ccccc2)no1)c1cccc(C)c1	x	n	x	x	n
Cc1ccc(NC(=O)c2sc3nc[nH]c(=O)c3c2C)cc1C	x	n	x	x	x
CCCC(=O)Nc1ccc(C(=O)COC(=O)c2cc(C)oc2C)cc1	n	n	34.8	n	n
Cc1nc2c(C(=O)NC(C)c3ccccc3)cnn2c(C)c1Cc1ccccc1 (stereo not given)	x	x	x	x	n
COc1cccc(N2CCN(CC(=O)Nc3ccc(-n4cnnn4)cc3)CC2)c1	n	n	n	n	n
CC(=O)N1CCc2cc(CNS(=O)(=O)c3ccc(Cl)s3)ccc21	x	n	x	x	n
c1ccc(-c2csc(=Nc3cccnc3)n2CC2CCCO2)cc1 (stereo not given)	n	n	30.3	n	n
Cc1[nH]nc2c1C(c1ccc(F)cc1)C1=C(CC(C)(C)CC1=O)N2 (stereo not given)	n	30.4	n	n	n
O=S(=O)(Nc1ccc(-c2ccc(N3CCCCC3)nn2)cc1)c1ccc(OC(F)(F)F)cc1	x	n	x	x	n
CC(=O)Nc1ccc(OCC(O)CN2CCN(S(=O)(=O)c3ccc(NC(C)=O)cc3)CC2)cc1 (stereo not given)	n	n	n	n	n
CCC(C)(C)NC(=O)CN(C(=O)CCC(=O)Nc1nccs1)c1ccccc1C	n	n	39.0	n	n
Cc1ccc(Nc2ncc(C(=O)N3CCN(c4ccc(F)cc4)CC3)c3ccccc23)cc1Cl	x	n	x	x	n
SMILES	D2 ag-1	D2 PAM-1	D2 antag	D2 PAM-2	D2 ag-2
O=C(O)c1ccccc1C(=O)NC1Cc2ccccc2C1	n	n	n	n	35
CC(C)c1nnc(NC(=O)CCC(=O)Nc2ccc3cn[nH]c3c2)s1	n	n	61	n	n
Cc1ccc(N2C(=O)C3C4C=CC(C4)C3C2=O)cc1 (stereo not given)	n	51	n	n	n
COCCNC(=O)/C(C#N)=C/c1cc(C(C)C)c(OC)cc1C	n	n	n	n	n
Cc1ccc(NCc2cccn2-c2nnc(N3CCC(C(=O)NCc4ccc(F)cc4)CC3)s2)cc1	x	n	x	x	n
Clc1ccc(Nc2ncnc3ccc(Br)cc23)cc1	n	n	34	n	n
C/C(=C\C(=O)c1ccncc1)Nc1ccccc1O	n	x	x	50.1	x
COc1ccc2c(c1)c1c(c(=O)n(CCc3ccccc3)c(=O)n1Cc1cccc(F)c1)n2C	x	n	x	x	n
O=C(NCCCN1CCN(c2ccccc2)CC1)C1CCCN(c2ncnc3c2nc2n3CCCCC2)C1 (stereo not given)	n	n	59	n	n
Cc1ccc(CNc2nc3cc(-c4ccccc4)sc3c(=O)n2C)c(C)c1	53	x	x	n	x
O=C(Nc1ccc2c(c1)C(=O)NC2=O)c1ccc(S(=O)(=O)N2CCCC2)cc1	n	n	30.8	n	n
CN1CCCC(CN2c3ccccc3Sc3ccccc32)C1 (stereo not given)	n	x	x	n	x
O=c1oc2ccccc2n1CCn1c2ccccc2c2nc3ccccc3nc21	n	76	n	n	n
CN1CCN(c2nc(-c3ccccc3)ncc2S(=O)(=O)c2ccccc2)CC1	n	n	54	n	n
CC(C)(C)c1cc(C(F)(F)F)nc(SCCCNC(=O)c2ccco2)n1	n	n	36	n	n
CC(=O)N1c2ccccc2C(C)CC12CCCCC2 (stereo not given)	n	n	n	n	n
Cc1ccc2nc(-c3ccncc3)c(Nc3ccc(C(C)C)cc3)n2c1	x	n	x	x	n
Cn1c(CN2CCCC2)c(C#N)c2ccccc21	n	n	83	n	n
CC1=C(C)CC(C(=O)NC2CCCC2)C(C(=O)O)C1 (stereo not given)	n	n	n	n	n
CC(=O)Nc1nonc1-c1nnc(SCc2ccccc2F)n1C	x	n	x	x	n
CC1Cc2cc(/C(O)=C3/C(=O)C(=O)N(CCCn4ccnc4)C3c3ccc(F)cc3)ccc2O1 (stereo not given)	n	n	44.2	n	n
Cc1cc(OC(C)C(=O)Nc2c(C(=O)c3ccc(F)cc3)oc3ccccc23)ccc1Cl (stereo not given)	x	n	x	x	n
COc1ccccc1C(=O)Nc1cc2c(cc1N1CCCCC1)n(C)c(=O)n2C	x	n	x	x	x
COC(=O)c1[nH]c2cccc(OC)c2c1NC(=O)CCN1CCN(c2cccc(Cl)c2)CC1	x	n	38.3	x	n
O=C(CCCc1ccccc1)NC1CC(=O)N(c2ccc(F)cc2)C1 (stereo not given)	x	x	x	x	n
COc1ccc(OC)c([N+](=O)[O-])c1C(N)=O	n	n	n	50.1	n
CC(C)CN1CCN(Cc2c[nH]c3ccccc23)CC1CCO (stereo not given)	n	n	n	n	n
Cc1cc(C(=O)CSc2nnc(-c3ccccc3)o2)c(C)n1CC1COc2ccccc2O1 (stereo not given)	n	n	n	n	n
